KCNH2 WT inh: blocks the wildtype human KCNH2 potassium channel. Q12809. U2OS, BacMam KCNH2, thallium flux FluxOr; active compounds read low. activity change, % at 1.84 µM. actives 0.37% (n = 340,000);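 active means maximum activity change below -70%; inconclusive means maximum activity change between -70% and -50%; inactive means maximum activity change above -50%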; further: on the % scale 0 is the no-effect control and ±100 the full control effect
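U2OS cells were transduced with wild-type KCNH2 virus (2.03 x 10^8 / mL) for 4 h at room temperature, then cultured overnight at 37 C. Thallium flux was read with FluxOr dye. Rate constants were normalized to DMSO controls.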
12-LOX inh: inhibitors of human 12S-lipoxygenase ALOX12; Potency, µM (doses to about 108 µM), for inactives: at the highest dose activity change, negative = inhibition, usual class: inhibitors; AID 1671190; purified 12hLO, xylenol orange hydroperoxide absorbance; P18054; actives 1.1% (n = 580,000); further: potency means the concentration at half of the fitted maximal effect; on the % scale 0 is the no-effect control and ±100 the full control effect
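Hydroperoxide product was detected by ferrous iron/xylenol orange as the 573 to 405 nm absorbance ratio. Arachidonic acid at 40 uM (final) was turned over for 30 min at room temperature by 150 nM human 12hLO, pH 7.0 Hepes buffer, after 15 min compound preincubation.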
KCNH2 3.1 inh: KCNH2 3.1 (human) potassium channel inhibition. U2OS KCNH2 3.1, thallium flux FluxOr; active compounds read low. activity change, % (tested at about 1.8 µM). actives 0.95% (n = 340,000). AID 720553;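 active means maximum activity change below -70%; inconclusive means maximum activity change from -70% to -50%; inactive means maximum activity change above -50%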;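 further: thallium influx rate constant from kinetic fluorescence after stimulation buffer; on the % scale 0 is the no-effect control and ±100 the full control effect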
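Normalized rate constant (relative to positive and negative DMSO controls) derived from a 2 min kinetic fluorescence read after stimulation; U2OS cells expressing the 3.1 isoform via virus at 1.77 x 10^8 /mL.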
A-T KAP1 phos: potential ataxia-telangiectasia treatment. actives 0.19% (n = 320,000). Potency, µM (series often up to 57.5 µM), for inactives: at the top dose activation, most hits filed as activators. F2112 A-T fibroblasts, KAP-1 phosphorylation AlphaLISA; neocarzinostatin DNA damage 30 min before lysis; further: potency means the concentration at half of the fitted maximal effect; % of control where 0% means no effect; nearly all actives have a fitted effect of over 45% in size
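ATM-like activity read as KAP-1 phosphorylation via AlphaLISA donor/acceptor antibody pairs after lysis and 6 hr at 25C. Cells were ATM-null patient fibroblasts (F2112, hTERT), dosed 60 min, then exposed to the DSB inducer NCS for 30 min.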
Starred values were filed as active, the others as inactive; ? = inconclusive; . = no result shown; ! = a repeat was not active; [ ] = remark or other dose. This is a sample that favours compounds with a hit; in the whole collection about 1.8% have one here. Unless noted, the call rests on the fitted dose curve; in most records, active means well fitted curve in the direction sought with a large enough effect; inconclusive means small, poorly fitted or top-dose-only effect, or another doubt; inactive means no such curve, though single readings can be large; an effect the other way counts as inactive or inconclusive.

SMILES | KCNH2 WT inh | 12-LOX inh | KCNH2 3.1 inh | A-T KAP1 phos
CCOC(=O)c1c(NC(=O)c2ccccc2C(=O)O)sc2c1CCCC2 | -3 | -8% | -7 | 1%
O=C(NNC(=S)NC(=O)c1ccccc1)c1ccncc1 | . | -15% | . | .
O=C(c1ccc(COc2ccc(Cl)cc2)o1)N1CCN(Cc2ccc3c(c2)OCO3)CC1 | -1 | ? | -20 | 2%
O=C(Cc1ccc(F)cc1)N1CCC2(CC1)NC(=O)N(Cc1ccccc1)C2=O | . | -4% | . | .
Cc1ccc(NC(=O)CSc2nc(O)cc(=O)n2C)cc1 | 5 | 0%[57.4 µM] | -8 | 3%
CC(=O)Nc1ccc(S(=O)(=O)NCC(=O)N2CCN(S(=O)(=O)c3cccs3)CC2)cc1 | 2 | 3% | -101* | 8%
Cc1ccc(OCC(=O)N2N=C(c3ccc(Cl)cc3)CC2c2ccco2)c([N+](=O)[O-])n1 (stereo unspecified) | -72* | ? | -91* | -3%
CCCc1noc(-c2cn(C3CCN(C(=O)Cc4cccc(F)c4)CC3)nn2)n1 | . | 6% | . | .
CCOc1cc(C)ccc1OCc1nnc(SCC(=O)c2cccc([N+](=O)[O-])c2)n1C | 29 | -4% | -9 | 3%
COc1c(C2CC(=O)Nc3c2ncn3-c2cccc(Cl)c2)cc2c(c1OC)OCO2 (stereo unspecified) | . | -17% | . | .
CCN(Cc1ccccc1)c1ccc(/C=N/N=C(N)N)cc1 | 34 | ? | -23 | -3%
Cc1cc(=S)[nH]c2c(C)cccc12 | -4 | 1.1µM*! | 3 | -5%
Cc1ccc(S(=O)(=O)N2CCC(OC3CCN(Cc4ccccc4)CC3)CC2)cc1C | . | 0% | . | .
CC(=O)c1c(N2CCN(c3cccc(Cl)c3)CC2)nc(=S)n(-c2ccccc2)c1C | 7 | 35µM* | -24 | -4%
COc1ccc(CNc2ncnc3c2cnn3-c2ccc(C)c(C)c2)cc1 | . | -25% | . | .
CCS(=O)(=O)C1=NN2C(=N)/C(=C\c3ccc(SCc4ccco4)o3)C(=O)N=C2S1 | -5 | 35µM* | 2 | 5%
COc1ccccc1OCCn1cc(C=O)c2ccccc21 | -7 | ? | -90* | 31%
O=c1c2cc(NC(=S)NCCCN3CCC(Cc4ccccc4)CC3)ccc2nc2n1CCCCC2 | -29 | ? | -72* | 0%
C[C@H](CO)N1C[C@H](C)[C@@H](CN(C)Cc2ccc3c(c2)OCO3)Oc2c(NC(=O)C3CCCCC3)cccc2C1=O | -4 | -1% | -96* | -1%
Nc1nn(-c2ccccc2)nc1C(=O)OCc1ccccc1 | -1 | ? | -9 | 45%
COc1ccc(S(=O)(=O)N(CC(=O)N2CCN(C)CC2)c2ccccc2OC)cc1 | . | -3% | . | .
COc1ccc(-c2cc(C(=O)NC3CC3)c3c(C)nn(-c4ccccc4)c3n2)cc1 | . | 6%[6.33 µM] | . | .
O=[N+]([O-])c1cccc(-c2ccc(C(=S)N3CCN(c4ccccc4)CC3)o2)c1 | 0 | -18% | -3 | -8%
OC(COc1ccc(F)cc1)CN1CCN(CC(O)COc2ccc(F)cc2)CC1 (stereo unspecified) | -29 | 0% | -74* | -10%
Cc1ccc(S(=O)(=O)N2CCN(c3ccnc4cc(Cl)ccc34)CC2)cc1 | -36 | ? | -102* | 5%
SMILES | KCNH2 WT inh | 12-LOX inh | KCNH2 3.1 inh | A-T KAP1 phos
Cc1ccccc1CN1C(=O)/C(=C\c2ccc(C(=O)NCCN3CCOCC3)cc2)Sc2ccccc21 | 0 | -15% | 1 | 2%
CS(=O)(=O)N1CC2(CCCN2C2COC2)Cc2ccccc21 (stereo unspecified) | . | 0%[6.33 µM] | . | .
CCCCNC(=S)N(Cc1c(C)noc1C)c1ccccc1 | 12 | -10% | -117* | 23%
Cc1cccc([C@H]2[C@@H]3C=CCC[C@@H]3C(=O)N2Cc2ccccc2)c1 | 6 | 28µM* | -2 | 10%
O=C(Cn1c(=O)c2c(ncn2Cc2ccccc2)n(Cc2ccccc2)c1=O)NC1CC1 | -3 | 19% | -90* | 0%
O=C(O)CC(Sc1n[nH]c(=S)s1)C(=O)O (stereo unspecified) | 3 | 2µM* | 13 | 14%
CCN1CCN(CCNC(=O)c2ccc(/C=C3/Sc4ccccc4N(Cc4cccc(Cl)c4)C3=O)cc2)CC1 | 3 | -10% | ? | -8%
CC(OC(=O)C1CCN(S(=O)(=O)c2ccc(C(C)(C)C)cc2)CC1)C(=O)N1CCOCC1 (stereo unspecified) | -1 | 45µM*! | 2 | 0%
CC(NC(=O)c1cnccn1)c1ccncc1 (stereo unspecified) | . | -3% | . | .
CCNC(=O)COC(=O)c1cc(-c2ccco2)nc2ccccc12 | 0 | 7.1µM* | 19 | 3%

High-throughput results (PubChem)
